In general, AC50 refers to the concentration giving half of the maximal activity seen.

This is an account of results in PubChem BioAssay (EPA / NIEHS).

“And” between values parts separate entries of the source, which are not always exact repeats. Identical values can stand only once. A structure can be active in one record and inactive in another. The source made the active and inactive calls. How the source made its calls: active means hit-call score of the fitted dose curve at least 0.9, where 1 is the maximum; inactive means score below 0.9.

Common to all, as to settings: mRNA level, 48 h; actives raise or lower the signal
Read-out in assay [1]: Early growth response protein 1 (EGR1) transcription factor, EGR1 (gene 1958)
Kind of assay: LTEA_HepaRG_EGR1: Life Technologies and Expression Analysis (LTEA) Assay for Early growth response protein 1 (EGR1) transcription factor using HepaRG (AID 2283490). The procedure, abridged: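 HepaRG, 48 h exposure, 8-pt half-log series from 100 uM, 0.5% DMSO vehicle; EGR1 transcript by TaqMan qRT-PCR (Fluidigm array), housekeeping-normalized; bidirectional fit relative to DMSO baseline.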

Read-out in assay [2]: Ezrin (EZR), EZR (gene 7430)
The assay is described as follows: LTEA_HepaRG_EZR: Life Technologies and Expression Analysis (LTEA) Assay for Ezrin (EZR) using HepaRG (AID 2283491). The gist of the method:
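EZR transcript levels came from Fluidigm qRT-PCR and were normalized to three housekeeping genes after 48 h chemical exposure of HepaRG cells. Dosing used an 8-point half-log series with a 100 uM top concentration in 0.5% DMSO, tested in duplicate; both directions were fitted versus vehicle.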

Read-out in assay [3]: Cytochrome P450 3A7 (Homo sapiens) (UniProt P24462)
The assay is described as follows: LTEA_HepaRG_CYP3A7: Life Technologies and Expression Analysis (LTEA) Assay for CYP3A7 using HepaRG (AID 2283492). The gist of the method:
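Human HepaRG liver cells, 48 h post-plating, switched to serum-free induction medium and exposed in duplicate for 48 h. Dosing: 100 uM top, half-log dilutions, 8 points, 0.5% DMSO vehicle. Read-out: CYP3A7 mRNA, gain or loss fitted against DMSO baseline.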

Read-out in the next assay: CYP3A5 (gene 1577)
The assay is described as follows: LTEA_HepaRG_CYP3A5: Life Technologies and Expression Analysis (LTEA) Assay for CYP3A5 using HepaRG (AID 2283493). The procedure, abridged:
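Readout was CYP3A5 mRNA by qRT-PCR. HepaRG cultures were exposed for 48 h in serum-free induction medium to chemicals at up to 100 uM, and responses were fitted in both directions relative to DMSO vehicle.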

Read-out in assay [4]: Fatty Acid-Binding Protein 1 (FABP1), FABP1 (gene 2168)
The assay is described as follows: LTEA_HepaRG_FABP1: Life Technologies and Expression Analysis (LTEA) Assay for Fatty Acid-Binding Protein 1 (FABP1) using HepaRG (AID 2283494). The procedure, abridged:
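qRT-PCR readout of FABP1 transcript (normalized to three housekeeping genes) after 48 h chemical exposure of HepaRG cells; eight concentrations, half-log steps, max 100 uM, 0.5% DMSO vehicle; gain or loss fitted relative to DMSO baseline.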

Read-out in assay [5]: Cytochrome P450 4A22 (Homo sapiens) (UniProt Q5TCH4)
The assay is described as follows: LTEA_HepaRG_CYP4A22: Life Technologies and Expression Analysis (LTEA) Assay for Cytochrome P450 4A22 (CYP4A22) using HepaRG (AID 2283495). The procedure, abridged: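 Readout is CYP4A22 transcript induction or loss, quantified by qRT-PCR and normalized to ACTB, GAPDH and POLR2A. Human HepaRG cells receive test chemicals for 48 h at eight half-log concentrations from 100 uM in 0.5% DMSO.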

Read-out in assay [6]: Cytochrome P450 7A1 (Homo sapiens) (UniProt P22680)
Kind of assay: LTEA_HepaRG_CYP7A1: Life Technologies and Expression Analysis (LTEA) Assay for Cytochrome P450 7A1 (CYP7A1) using HepaRG (AID 2283496). The gist of the method: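 Using 0.5% DMSO as vehicle and baseline, chemicals were tested in duplicate over an 8-point range from 100 uM on HepaRG cells for 48 h; qRT-PCR signals were normalised to ACTB, GAPDH and POLR2A.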

Read-out in assay [7]: Glutathione S-Transferase (GSTA2), GSTA2 (gene 2939)
The assay is described as follows: LTEA_HepaRG_GSTA2: Life Technologies and Expression Analysis (LTEA) Assay for Glutathione S-Transferase (GSTA2) using HepaRG (AID 2283497). The gist of the method: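 qRT-PCR readout of GSTA2 transcript, normalized to three housekeeping genes, fitted bidirectionally against 0.5% DMSO baseline. Differentiated HepaRG cells received compound for 48 h at 8 concentrations (top 100 uM, half-log steps).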

Read-out in assay [8]: Glutamate-cysteine ligase catalytic (GCLC), GCLC (gene 2729)
Kind of assay: LTEA_HepaRG_GCLC: Life Technologies and Expression Analysis (LTEA) Assay for Glutamate-cysteine ligase catalytic (GCLC) using HepaRG (AID 2283498). The gist of the method: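 HepaRG, 48 h exposure, 8-pt half-log series from 100 uM, 0.5% DMSO vehicle; TaqMan qRT-PCR for GCLC mRNA, housekeeping-normalized; bidirectional curve fit vs DMSO baseline.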

Read-out in assay [9]: Glutamate-cysteine ligase regulatory (GCLM), GCLM (gene 2730)
Kind of assay: LTEA_HepaRG_GCLM: Life Technologies and Expression Analysis (LTEA) Assay for Glutamate-cysteine ligase regulatory (GCLM) using HepaRG (AID 2283500). The gist of the method: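 In this multiplexed HepaRG gene-expression assay, GCLM mRNA change after 48 h treatment (8 concentrations, max 100 uM) was scored against DMSO by bidirectional curve fitting.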

Read-out in assay [10]: Glutathione S-transferase M3 (GSTM3), GSTM3 (gene 2947)
The assay is described as follows: LTEA_HepaRG_GSTM3: Life Technologies and Expression Analysis (LTEA) Assay for Glutathione S-transferase M3 (GSTM3) using HepaRG (AID 2283501). The gist of the method: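 HepaRG, plated 48 h, then serum-free induction medium; test chemical 48 h, duplicate; 100 uM top, half-log x8, 0.5% DMSO. Read-out: GSTM3 mRNA (TaqMan qRT-PCR, Fluidigm array). Bidirectional fit vs DMSO.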

Read-out in assay [11]: Heat shock 70 kDa protein 1 (HSPA1A), gene 3303
Kind of assay: LTEA_HepaRG_HSPA1A: Life Technologies and Expression Analysis (LTEA) Assay for Heat shock 70 kDa protein 1 (HSPA1A) using HepaRG (AID 2283502). The gist of the method: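 An oxidative-stress marker readout: HepaRG cells treated 48 h in duplicate with an eight-point series (highest 100 uM) had HSPA1A mRNA quantified by TaqMan qRT-PCR. Activity was fitted in both directions using 0.5% DMSO as baseline.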

Read-out in assay [12]: Hypoxia-inducible factor 1-alpha (Homo sapiens) (UniProt Q16665)
The assay is described as follows: LTEA_HepaRG_HIF1A: Life Technologies and Expression Analysis (LTEA) Assay for Hypoxia-inducible factor 1 (HIF1A) Trancription factor using HepaRG (AID 2283503).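 Further: HIF1A transcript by TaqMan qRT-PCR normalized to ACTB GAPDH and POLR2A.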 The gist of the method: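 Gain- or loss-of-signal HIF1A mRNA changes are fitted against a DMSO baseline. HepaRG cultures receive eight concentrations, highest 100 uM, for 48 h in serum-free induction medium with 0.5% DMSO.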

Read-out in assay [13]: 3-Hydroxy-3-Methylglutaryl-CoA Synthase 2 (HMGCS2), HMGCS2 (gene 3158)
Kind of assay: LTEA_HepaRG_HMGCS2: Life Technologies and Expression Analysis (LTEA) Assay for 3-Hydroxy-3-Methylglutaryl-CoA Synthase 2 (HMGCS2) using HepaRG (AID 2283504). The gist of the method: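 HepaRG, plated 48 h then switched to serum-free induction media; cmpd 8-pt, max 100 uM, 1/2-log, 0.5% DMSO, n=2, 48 h. HMGCS2 mRNA by Fluidigm TaqMan qRT-PCR, ACTB/GAPDH/POLR2A norm; bidirectional fit vs DMSO.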

Read-out in the next assay: HGF (gene 3082)
The assay is described as follows: LTEA_HepaRG_HGF: Life Technologies and Expression Analysis (LTEA) Assay for Hepatocyte Growth Facto (HGF) using HepaRG (AID 2283505). The procedure, abridged:
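Read-out is HGF transcript level by qRT-PCR, normalized to three housekeeping genes, fitted bidirectionally against 0.5% DMSO vehicle. Human HepaRG cells received test chemicals for 48 h at up to 100 uM.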

Read-out in assay [14]: Insulin Like Growth Factor 1 (IGF1), IGF1 (gene 3479)
The assay is described as follows: LTEA_HepaRG_IGF1: Life Technologies and Expression Analysis (LTEA) Assay for Insulin Like Growth Factor 1 (IGF1) using HepaRG (AID 2283506). The procedure, abridged:
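Endpoint: IGF1 mRNA change by qRT-PCR, housekeeping-normalized, fitted bidirectionally relative to 0.5% DMSO vehicle. Human HepaRG cells were treated 48 h in serum-free induction medium, eight half-log concentrations topping at 100 uM.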

Read-out in assay [15]: Intercellular Adhesion Molecule 1 (ICAM1), ICAM1 (gene 3383)
Kind of assay: LTEA_HepaRG_ICAM1: Life Technologies and Expression Analysis (LTEA) Assay for Intercellular Adhesion Molecule 1 (ICAM1) using HepaRG (AID 2283507). The procedure, abridged:
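Readout is qRT-PCR mRNA level, normalized to three housekeeping genes and fitted bidirectionally against 0.5% DMSO vehicle. Human HepaRG cultures received compound for 48 h, top concentration 100 uM with half-log dilutions.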

Read-out in assay [16]: Insulin-like growth factor-binding protein 1 (IGFBP1), IGFBP1 (gene 3484)
The assay is described as follows: LTEA_HepaRG_IGFBP1: Life Technologies and Expression Analysis (LTEA) Assay for Insulin-like growth factor-binding protein 1 (IGFBP1) using HepaRG (AID 2283508). The procedure, abridged: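 Thawed HepaRG cells are plated for 48 h, switched to serum-free induction medium, then dosed in duplicate for another 48 h (100 uM top, half-log steps). Lysates in RLT go to qRT-PCR, and gain or loss of signal is fitted relative to vehicle.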

Read-out in assay [17]: Interleukin 6 (IL6), IL6 (gene 3569)
The assay is described as follows: LTEA_HepaRG_IL6: Life Technologies and Expression Analysis (LTEA) Assay for Interleukin 6 (IL6) using HepaRG (AID 2283509). The gist of the method:
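qRT-PCR read-out of IL6 transcript, normalized to three housekeeping genes, after 48 h chemical exposure of HepaRG cells; 8-point half-log series, top 100 uM, 0.5% DMSO vehicle. Bidirectional curve fitting against DMSO baseline.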

Read-out in assay [18]: growth arrest and DNA damage 45 (GADD45G), GADD45G (gene 10912)
Kind of assay: LTEA_HepaRG_GADD45G: Life Technologies and Expression Analysis (LTEA) Assay for growth arrest and DNA damage 45 (GADD45G) using HepaRG (AID 2283499). The procedure, abridged:
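Gain or loss of GADD45G mRNA, quantified by TaqMan qRT-PCR against three housekeeping genes, is fitted in both directions relative to 0.5% DMSO. Human HepaRG cultures receive test chemical for 48 h at up to 100 uM.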

Chain of Hypoxia-inducible factor 1-alpha (Homo sapiens) (Q16665 whole entry, looked up): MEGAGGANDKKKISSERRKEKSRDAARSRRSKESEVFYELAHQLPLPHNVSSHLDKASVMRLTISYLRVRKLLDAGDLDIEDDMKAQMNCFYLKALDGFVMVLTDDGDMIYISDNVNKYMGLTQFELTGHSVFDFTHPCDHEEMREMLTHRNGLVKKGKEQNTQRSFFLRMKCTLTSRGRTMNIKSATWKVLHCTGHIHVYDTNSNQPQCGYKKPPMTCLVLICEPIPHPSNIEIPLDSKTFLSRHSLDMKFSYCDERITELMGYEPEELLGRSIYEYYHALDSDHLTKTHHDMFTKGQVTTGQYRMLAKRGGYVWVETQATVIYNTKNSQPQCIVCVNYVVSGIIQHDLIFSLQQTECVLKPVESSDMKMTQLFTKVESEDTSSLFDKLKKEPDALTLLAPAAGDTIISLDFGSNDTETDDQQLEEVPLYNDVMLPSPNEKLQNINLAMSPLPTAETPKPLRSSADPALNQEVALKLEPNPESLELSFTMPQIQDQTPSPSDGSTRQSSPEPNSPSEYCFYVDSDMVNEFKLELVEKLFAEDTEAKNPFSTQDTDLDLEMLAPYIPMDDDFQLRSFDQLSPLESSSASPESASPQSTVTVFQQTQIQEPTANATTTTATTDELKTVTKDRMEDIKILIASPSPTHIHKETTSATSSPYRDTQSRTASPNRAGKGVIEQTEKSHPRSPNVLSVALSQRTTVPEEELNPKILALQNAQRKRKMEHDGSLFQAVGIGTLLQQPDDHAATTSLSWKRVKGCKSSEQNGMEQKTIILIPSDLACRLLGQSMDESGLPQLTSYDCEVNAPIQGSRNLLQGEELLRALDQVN
Chain of Cytochrome P450 3A7 (Homo sapiens) (P24462 whole entry, looked up): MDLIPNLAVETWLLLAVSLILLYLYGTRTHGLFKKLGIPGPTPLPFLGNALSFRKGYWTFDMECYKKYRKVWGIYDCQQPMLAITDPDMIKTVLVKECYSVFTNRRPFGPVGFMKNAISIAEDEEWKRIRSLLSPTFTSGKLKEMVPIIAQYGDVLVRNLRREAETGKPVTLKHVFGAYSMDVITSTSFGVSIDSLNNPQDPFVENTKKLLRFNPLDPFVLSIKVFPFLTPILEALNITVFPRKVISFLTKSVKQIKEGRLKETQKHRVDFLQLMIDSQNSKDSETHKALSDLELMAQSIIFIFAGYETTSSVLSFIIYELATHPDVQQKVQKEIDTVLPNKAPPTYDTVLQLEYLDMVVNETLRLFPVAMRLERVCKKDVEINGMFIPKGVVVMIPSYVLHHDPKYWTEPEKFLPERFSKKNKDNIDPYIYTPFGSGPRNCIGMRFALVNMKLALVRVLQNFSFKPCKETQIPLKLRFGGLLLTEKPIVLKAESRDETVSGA

With `ClC1C(Cl)C(Cl)C(Cl)C(Cl)C1Cl` (stereo not given), the compound was called inactive (in assay [1]; in assay [2]; in assay [3]; with CYP3A5 (gene 1577); in assay [4]; in assay [6]). Further, the outcome in assay [7], in [8], in assay [9], in assay [10], in assay [11] and in assay [12] was inactive. Moreover, the compound was called inactive (in [13]; with HGF (gene 3082); in [15]; in assay [16]; in assay [17]). In addition, the half-maximal activity concentration (AC50) in [4] is 6.88 µM (active); in assay [5], 9.67 µM (active) and 8.27 µM (active); in assay [6], 3.88 µM (active); in assay [13], 25.4 µM (active); in assay [14], 6.89 µM (active).
With `CCOC1Oc2ccc(OS(C)(=O)=O)cc2C1(C)C` (stereo not given), the outcome in assay [1], in assay [3], in assay [8], in assay [10], in [11] and in assay [12] was inactive. Moreover, the call (with HGF (gene 3082); in [15]) was inactive. For the same compound, the AC50 in assay [2] was 78.8 µM (active); with CYP3A5 (gene 1577), 75.2 µM (active); in assay [4] it was 63.7 µM (active); in assay [5], 62.6 µM (active); in [6], 85.6 µM (active); in [7], 82 µM (active). The concentration at half-maximal activity (AC50) in [18] was 78.3 µM (active); in assay [9], 81.8 µM (active); in [13], 79.4 µM (active); in [14], 62.3 µM (active); in assay [17] it was 89.4 µM (active).
Consider `CC(C)OC(=O)Nc1cccc(Cl)c1`, for which the compound was classed as inactive (in [1]; in assay [2]; in assay [3]; with CYP3A5 (gene 1577); in [4]; in [5]). The call in [6], in [7], in assay [8], in [18], in assay [9] and in assay [10] was inactive. For the same compound, the outcome (in [11]; in assay [12]; in assay [13]; with HGF (gene 3082); in assay [14]; in assay [15]) was inactive. In addition, in assay [17], the compound was classed as inactive.
